Screening data from PubChem.
DT40 TDP1 no CPT: qHTS for Inhibitors of human tyrosyl-DNA phosphodiesterase 1 (TDP1): qHTS in cells in absence of CPT; AID 686978, 2013; 420,000 tested, 15% active; Potency, µM (titrated, usually from 46.2 µM), inactives show top-dose activity change, negative = growth inhibition, actives largely listed as inhibitors; DT40 Tdp1-/- hTDP1 cells, no CPT, ATP luminescence, 48 h; note: potency is the fitted concentration of half-maximal effect; nearly all actives have a fitted effect of over 55% in size
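Compound effects on proliferation are scored in DT40 Tdp1-/-;hTDP1 cells in the absence of CPT. ATP levels (CellTiter-Glo luminescence) are recorded after a ≥48 hr, 37 °C incubation.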
IL-1B inflam inh: inflammasome signaling inhibition, IL-1 beta readout; activity change, % at 57.5 µM; 360,000 tested, 4.7% active; THP-1 LPS/ATP IL-1B secretion, AlphaLISA, 16 h; active compounds read low; in the data active = activity change below about -50%; inconclusive = mostly about -30% to -49%
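Secreted IL-1B measured by AlphaLISA bead assay after 16 h compound exposure of THP-1 cells; compounds (final up to 57.5 uM) added 1 h before LPS (250 ng/mL) and ATP (1.25 mM) stimulation; lower signal means less secretion.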
RORgamma inh: blocks mouse ROR gamma transcriptional activity; P51450; Drosophila S2 Gal4-RORgamma UAS-luciferase reporter, 20 h; Potency, µM (doses to about 53.6 µM), for the others: top-dose activity change, negative = inhibition, usual class: inhibitors; 310,000 tested, 5.4% active; note: potency is the fitted concentration of half-maximal effect; nearly all actives have a fitted effect of over 60% in size
Target sequence (P51450 whole entry, looked up, the tested form may be a part): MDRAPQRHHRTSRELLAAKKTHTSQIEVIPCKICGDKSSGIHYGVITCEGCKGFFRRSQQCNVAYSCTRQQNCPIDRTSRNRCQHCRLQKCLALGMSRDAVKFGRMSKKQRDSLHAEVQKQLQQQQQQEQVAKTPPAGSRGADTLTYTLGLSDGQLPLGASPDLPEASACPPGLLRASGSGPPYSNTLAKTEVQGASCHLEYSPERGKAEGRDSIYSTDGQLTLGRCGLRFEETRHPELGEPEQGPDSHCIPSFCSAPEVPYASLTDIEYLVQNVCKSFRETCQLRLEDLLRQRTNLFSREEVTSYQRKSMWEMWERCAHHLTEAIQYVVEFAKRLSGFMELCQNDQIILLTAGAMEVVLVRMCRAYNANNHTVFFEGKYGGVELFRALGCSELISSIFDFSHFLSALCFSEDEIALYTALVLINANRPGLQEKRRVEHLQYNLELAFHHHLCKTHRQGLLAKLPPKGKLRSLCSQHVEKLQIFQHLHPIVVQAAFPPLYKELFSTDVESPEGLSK
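Stable Schneider cell line, Gal4 DNA-binding domain fused to ROR gamma, UAS-luciferase. Cmpd 1 hr RT → CuSO4 700 uM final → 20 hr RT → luciferase reagent 10 min → luminescence.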
ELG1 DNA repair: blocks ELG1-dependent DNA repair in HEK293T cells | 330,000 tested, 2.3% active | AID 504467 | HEK293T ELG1-luciferase reporter, luminescence, 16 h; DNA damage induced by 5-fluorouridine | Potency, µM (doses to about 46.1 µM), for inactives: at the highest dose activity change, negative = inhibition, hits mostly inhibitors; note: potency is the fitted concentration of half-maximal effect; nearly all actives have a fitted effect of over 55% in size
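Quantitative HTS, concentration-response format. 2,000 cells/well co-treated with 5-fluorouridine and compound, 16 hr in 5% CO2 at 37 °C; ONE-Glo luminescence read after 30 min.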
VP16 counter: inhibits Gal4-VP16 luciferase reporter, ROR gamma counter-screen. AID 2546. 310,000 tested, 3.5% active. Drosophila S2 Gal4-VP16 UAS-luciferase, luminescence, 20 h. Potency, µM (highest dose often 53.6 µM), without a hit: at the top dose activity, negative = inhibition, most hits filed as inhibitors;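 note: Gal4-VP16 expression switched on by copper sulfate through the metallothionein promoter; potency is the fitted concentration of half-maximal effect; nearly all actives have a fitted effect of over 50% in size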
DT40 TDP1 CPT: DT40-hTDP1 cell growth loss with CPT. chicken DT40 Tdp1-/-;hTDP1 cells + 20 nM CPT, ATP luminescence, 48 h. Potency, µM (titrated, usually from 46.2 µM), without a hit: at the highest dose activity change, negative = growth inhibition, actives largely listed as inhibitors. AID 686979. 420,000 tested, 12% active; note: potency is the fitted concentration of half-maximal effect; nearly all actives have a fitted effect of over 55% in size
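Cell growth measured by CellTiter-Glo luminescence after a minimum 48 h, 37 C compound exposure with 20 nM CPT in Tdp1-knockout DT40 cells stably expressing hTDP1, seeded 400/well; qHTS titration format.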
The depositor's hits bear a star; [ ] = remark or other dose. Rows were chosen to be rich in hits. Some 21% of all compounds tested hit in one or more screens of this group. Unless noted, calls come from the whole dose curve; as a rule, active = well fitted curve in the direction sought with a large enough effect; inconclusive = small, poorly fitted or top-dose-only effect, or another doubt; inactive = no such curve, though single readings can be large; an effect the other way counts as inactive or inconclusive. % is set by controls: 0 for no effect and ±100 for the full control effect.

For C(=N\N1CCN(C2c3ccccc3-c3ccccc32)CC1)/c1ccccn1 the results were DT40 TDP1 no CPT 16µM*, IL-1B inflam inh -14, RORgamma inh 7.1µM*, ELG1 DNA repair -1%, VP16 counter inconclusive and DT40 TDP1 CPT 21µM*.
Cn1ncc(S(=O)(=O)Cc2ccccc2)c(Cl)c1=O was read as DT40 TDP1 no CPT 3.3µM*, RORgamma inh -3%, ELG1 DNA repair 12%, VP16 counter -5% and DT40 TDP1 CPT 1.5µM*.
For CCSc1nc2ccccc2c(OCc2ccc(Cl)cc2)c1C(=O)OC the results were DT40 TDP1 no CPT inconclusive and DT40 TDP1 CPT -28%.
Cc1cc(C(F)(F)F)nn1Cc1n[nH]c(=S)n1-c1cccc(Cl)c1 was read as DT40 TDP1 no CPT 0%, IL-1B inflam inh 16, RORgamma inh 11µM*, ELG1 DNA repair 14%, VP16 counter inconclusive and DT40 TDP1 CPT -13%.
Screening CCOc1ccc(C(=O)Nc2ccc3c(c2)N(C(C)=O)CCC3)cc1OCC returned DT40 TDP1 no CPT 21µM* and DT40 TDP1 CPT inconclusive.
CCOCCCNC(=O)/C(C#N)=C/c1cc(Br)c(O)c(Br)c1 was read as DT40 TDP1 no CPT 1.6µM*, IL-1B inflam inh inconclusive, RORgamma inh 93%, ELG1 DNA repair inconclusive, VP16 counter 5% and DT40 TDP1 CPT 4.1µM*.
For CCn1ccnc1CN1CCc2c([nH]c3ccccc23)C1C(C)(C)C (stereo not drawn) the results were DT40 TDP1 no CPT inconclusive, IL-1B inflam inh -84*, RORgamma inh 4.5µM*, ELG1 DNA repair -14%, VP16 counter inconclusive and DT40 TDP1 CPT inconclusive.
Screening FC(F)(F)c1cc(-c2ccccc2)nc2cc(-c3ccccc3)nn12 returned DT40 TDP1 no CPT -23% and DT40 TDP1 CPT -20%.
`COc1ccc(C(CNC(=O)COc2ccc(F)cc2Br)N2CCCC2)cc1` (stereo not drawn) gave DT40 TDP1 no CPT inconclusive, IL-1B inflam inh -54*, RORgamma inh 1%, ELG1 DNA repair 9%, VP16 counter inconclusive and DT40 TDP1 CPT inconclusive.
`CC(=O)N(C1=C(N)C(=O)c2ccccc2C1=O)C(C)C` gave DT40 TDP1 no CPT inconclusive, IL-1B inflam inh 57, RORgamma inh 11µM*, ELG1 DNA repair 23µM*, VP16 counter 0% and DT40 TDP1 CPT inconclusive.
For CCC(C)NC(=O)c1ccc(NS(=O)(=O)c2ccc3[nH]c(=O)[nH]c3c2)cc1 (stereo not drawn) the results were DT40 TDP1 no CPT 0%, IL-1B inflam inh -1, RORgamma inh -21%, ELG1 DNA repair inconclusive, VP16 counter -12% and DT40 TDP1 CPT 7%.
`COc1cccc(-c2nc(CS(=O)(=O)CC(=O)NCc3cccc(Cl)c3)c(C)o2)c1` gave DT40 TDP1 no CPT -17% and DT40 TDP1 CPT 2%.
Nc1cc(=O)nc(SCC(=O)Nc2ccc(F)cc2)n1-c1ccc(Cl)cc1 was read as DT40 TDP1 no CPT -27% and DT40 TDP1 CPT -3%.
`COc1ccc(OCC2Cc3c(-c4ccccc4)nc4c(c3CO2)CN(CCOc2ccccc2)CC4)cc1` (stereo not drawn) gave RORgamma inh 16%[10 µM] and VP16 counter -3%[10 µM].
COC(=O)c1ccc(N/C=C/C(=O)c2ccccc2)cc1 was read as DT40 TDP1 no CPT -23%, IL-1B inflam inh 25, RORgamma inh -6%, ELG1 DNA repair inconclusive, VP16 counter -11% and DT40 TDP1 CPT -8%.
Screening CCN(CC)CCNC(=O)Cn1ncc2c([nH]c3ccccc32)c1=O returned DT40 TDP1 no CPT 8% and DT40 TDP1 CPT 10%.
O=C(CCc1nc(-c2ccccc2F)no1)NC1CCCCCC1 was read as DT40 TDP1 no CPT 29µM*, IL-1B inflam inh 20, RORgamma inh 8%, ELG1 DNA repair -10%, VP16 counter -1% and DT40 TDP1 CPT inconclusive.
For CCCCc1c(C)[nH]c2nc3ccccc3n2c1=O the results were DT40 TDP1 no CPT 1%, IL-1B inflam inh -5, RORgamma inh inconclusive, ELG1 DNA repair inconclusive, VP16 counter -7% and DT40 TDP1 CPT 1%.
C[C@@H](C(=O)NCc1ccc(C(F)(F)F)nc1)[C@H]1C[C@]1(C)[C@H](NC(=O)OCc1ccccc1)c1ccccc1 was read as RORgamma inh 4% and VP16 counter 10%.
`CCOc1ccc(N2CC(C(=O)NC3CCCCCC3)CC2=O)cc1` (stereo not drawn) gave DT40 TDP1 no CPT 6%, IL-1B inflam inh 8, RORgamma inh 1%, ELG1 DNA repair -1%, VP16 counter 2% and DT40 TDP1 CPT 19%.
For CCOc1ccc2c(c1)c(=O)c(C(=O)c1ccccc1)cn2Cc1ccccc1 the results were DT40 TDP1 no CPT 15µM* and DT40 TDP1 CPT 21µM*.
CCn1cc(C(=O)NCc2ccco2)c(=O)c2cc(S(=O)(=O)N3CCc4ccccc4C3)ccc21 was read as DT40 TDP1 no CPT inconclusive, IL-1B inflam inh -6, RORgamma inh 28%, ELG1 DNA repair 10µM*, VP16 counter -15% and DT40 TDP1 CPT -24%.
Screening CCCCn1c(=O)[nH]c(=O)c2c1nc(-c1ccc3ccccc3c1)n2CC returned DT40 TDP1 no CPT inconclusive, IL-1B inflam inh -5, RORgamma inh -1%, ELG1 DNA repair inconclusive, VP16 counter 4% and DT40 TDP1 CPT inconclusive.
For Cc1ccc(O)c(NC(=O)c2onc(C)c2Cl)c1 the results were DT40 TDP1 no CPT -28%, IL-1B inflam inh -15, RORgamma inh 19%, ELG1 DNA repair inconclusive, VP16 counter inconclusive and DT40 TDP1 CPT -7%.
CCOC(=O)c1c(S(=O)(=O)N2CCC(C(=O)N3CCN(c4cc(C)ccc4C)CC3)CC2)c(C)n(C)c1C was read as DT40 TDP1 no CPT 23µM* and DT40 TDP1 CPT inconclusive.
For CCN(CC)c1ccc(NC(=O)Cn2nc(C)n3cccc3c2=O)c(C)c1 the results were DT40 TDP1 no CPT 18µM* and DT40 TDP1 CPT 15µM*.
Screening O=C(O)c1ccc2c(c1)C(=O)N([C@H](Cc1ccc(O)c(O)c1)C(=O)O)C2=O returned RORgamma inh -8% and VP16 counter -1%.
